Out of some 310,000 compounds screened, about 14,000 (4.5%) showed an effect of 50% or more. The effect is printed as a negative number. This is one part of a sample in which strong results are shown more often than they occur.
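Further: peak tail current of the secondary pulse compared with the same well before compound.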

The target in the test is human ether-à-go-go-related gene (hERG) potassium channel (human, UniProt Q12809). As to the kind of experiment: primary screen, population patch clamp on CHO cells stably expressing hERG; higher = less effect of the substance.
human ether-à-go-go-related gene (hERG) potassium channel, sequence (Q12809 whole entry, looked up): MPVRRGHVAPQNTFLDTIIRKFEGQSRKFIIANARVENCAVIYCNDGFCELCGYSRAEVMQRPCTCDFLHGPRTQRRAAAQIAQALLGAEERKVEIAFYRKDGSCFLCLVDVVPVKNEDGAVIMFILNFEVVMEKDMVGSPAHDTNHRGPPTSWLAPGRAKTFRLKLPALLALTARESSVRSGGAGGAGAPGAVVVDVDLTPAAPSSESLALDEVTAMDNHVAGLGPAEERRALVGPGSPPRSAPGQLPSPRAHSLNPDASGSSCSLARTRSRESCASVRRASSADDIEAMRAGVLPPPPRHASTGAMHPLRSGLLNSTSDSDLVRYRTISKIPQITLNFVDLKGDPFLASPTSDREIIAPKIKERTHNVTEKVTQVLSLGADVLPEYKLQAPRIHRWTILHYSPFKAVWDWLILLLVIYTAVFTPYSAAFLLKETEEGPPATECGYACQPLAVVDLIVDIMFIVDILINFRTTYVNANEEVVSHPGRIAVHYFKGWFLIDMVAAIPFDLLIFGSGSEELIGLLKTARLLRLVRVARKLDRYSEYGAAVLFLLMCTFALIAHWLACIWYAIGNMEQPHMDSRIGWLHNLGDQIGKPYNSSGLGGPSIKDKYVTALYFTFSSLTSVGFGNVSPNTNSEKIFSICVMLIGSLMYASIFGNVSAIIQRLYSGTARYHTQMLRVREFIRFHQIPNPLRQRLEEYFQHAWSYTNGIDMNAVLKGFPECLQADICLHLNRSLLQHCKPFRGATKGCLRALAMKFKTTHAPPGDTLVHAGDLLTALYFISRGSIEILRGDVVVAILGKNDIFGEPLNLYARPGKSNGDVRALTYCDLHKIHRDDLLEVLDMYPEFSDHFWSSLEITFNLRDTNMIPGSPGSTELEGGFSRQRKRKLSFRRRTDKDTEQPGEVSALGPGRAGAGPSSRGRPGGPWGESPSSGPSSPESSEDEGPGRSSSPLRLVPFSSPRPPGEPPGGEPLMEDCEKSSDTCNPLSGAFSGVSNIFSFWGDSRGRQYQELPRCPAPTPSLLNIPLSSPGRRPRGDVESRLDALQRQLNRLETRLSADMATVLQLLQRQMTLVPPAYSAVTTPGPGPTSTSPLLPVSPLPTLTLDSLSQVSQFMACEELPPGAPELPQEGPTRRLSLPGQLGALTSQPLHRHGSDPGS
Take `COc1ccc(OCC(=O)OCC(=O)N2CC(=O)Nc3ccccc32)cc1`: the “hERG current change (%, negative = inhibition) at 10uM” value is on record as -3.16%.
Regarding `O=C(Nc1ccc2c(c1)OCO2)c1cc(-c2ccncc2)nc2ccccc12`, the “hERG current change (%, negative = inhibition) at 10uM” value is -3.22%.
`CCN(CC)C(=O)c1c2c(nc3ccccc13)-c1ccccc1CC2`: the “hERG current change (%, negative = inhibition) at 10uM” value is listed as -12.6%.
For the compound `CC1(C)C(=O)C=C[C@]2(C)[C@H]3CC[C@@]4(C)[C@H](c5ccoc5)OC(=O)[C@H]5O[C@]54[C@]3(C)[C@H](O)C[C@@H]12`, the “hERG current change (%, negative = inhibition) at 10uM” value is on record as 8.63%.
With `O=C(O)CSc1ccnc2cc(Cl)ccc12`, the “hERG current change (%, negative = inhibition) at 10uM” value worked out at 16.2%.
Take `O=C(c1cc2nc(-c3ccccc3)cc(-c3ccccc3)n2n1)N1CCC2(CC1)OCCO2`: the “hERG current change (%, negative = inhibition) at 10uM” value is on record as -49.4%.
Take `O=C(O)CCNc1nc(C(F)(F)F)nc2ccccc12`: the “hERG current change (%, negative = inhibition) at 10uM” value worked out at 18.2%.
Then `COc1ccc(C(C(=O)NC(C)(C)C)N(C(=O)CNC(=O)c2cccs2)c2ccc(NC(C)=O)cc2)cc1OC` (centres unmarked), with 10.4%.
For `O=C(O)CCSc1nnc(COc2ccc([N+](=O)[O-])cc2)n1-c1ccccc1`, the “hERG current change (%, negative = inhibition) at 10uM” value was found to be 22.8%.
Then `O=C(OCc1cncs1)c1ccccc1Cl`, with 6.6%; and `O=C(Cn1c(=O)n(Cc2ccco2)c(=O)c2c3c(sc21)CCCC3)Nc1ccccc1`, with 18%; and `Cc1cccc2c1-c1sc(C(=O)NCCCN3CCCC(C)C3)cc1CO2` (centres unmarked), with -77.9%.
Next, `CC(=O)Nc1ccc(NC(=O)COC(=O)c2ccccc2SCC(=O)N2CCCC2)cc1`: 5.48%; `O=C(NCC(c1cccs1)N1CCOCC1)c1cc(-c2ccc(F)cc2)nc2ccccc12` (centres unmarked): -55.9%; `Cn1ccnc1C(=O)C1CCCN(Cc2cn[nH]c2-c2ccc(-c3ccccc3)cc2)C1` (centres unmarked): -67.9%.
Next, `C=C(C)C1CC=C(CN2CCC(O)CC2)CC1` (centres unmarked): -6.28%; `Cc1ccc(-c2nn3c(C)nnc3s2)cc1NC(=O)COc1ccc(Cl)cc1`: -70.6%; `CC1C(c2ccccc2)=NNc2nc3c(c(=O)n(C)c(=O)n3C)n21` (centres unmarked): 3.99%.
Consider `O=C(NC1CCOC1)c1cc(COc2cccc(C(F)(F)F)c2)on1` (centres unmarked), for which the “hERG current change (%, negative = inhibition) at 10uM” value is reported as 2.06%.
For the compound `COc1ccc(OC)c(-c2nnc(SCC(=O)NC3CCCCC3)o2)c1`, the “hERG current change (%, negative = inhibition) at 10uM” value is -59.8%.
`CC(Oc1ccc(Br)cc1)C(=O)NCC(C)(C)N1CCOCC1` (centres unmarked): the “hERG current change (%, negative = inhibition) at 10uM” value was -26%.
For `O=C(c1ccc2oc(Cc3ccc(Cl)cc3)nc2c1)N1CC[C@H](O)C1`, the “hERG current change (%, negative = inhibition) at 10uM” value is given as 4.21%.
Next, `CC(=O)N1CCc2c(sc(NC(=O)C3CCN(S(=O)(=O)c4cccs4)CC3)c2C(N)=O)C1`: -29.4%; `CC(=O)c1cccc(Nc2cc(C)nc3ccc(C)cc23)c1.Cl`: -65.2%; `Cc1ccc2oc(=O)cc(CN3CCN(Cc4ccccc4)CC3)c2c1`: -56.8%.
Take `CCN(CC(=O)NCc1cccs1)S(=O)(=O)c1ccccc1Cl`: the “hERG current change (%, negative = inhibition) at 10uM” value is -11.3%.
Next, `CN(C)CCCN(C(=O)c1ccc(S(=O)(=O)N2CCc3ccccc32)cc1)c1nc2ccc(F)cc2s1.Cl`: -13.7%; `O=C(COc1ccccc1)NCCSCc1ccc(Cl)cc1`: -12.6%.
As to `Cc1c(NC(=O)/C(C#N)=C/c2ccc(-c3cccc(Cl)c3)o2)c(=O)n(-c2ccccc2)n1C`, the “hERG current change (%, negative = inhibition) at 10uM” value was found to be -24.5%.
Take `Cc1cc(C)cc(C(=O)OCC(=O)Nc2ncccn2)c1`: the “hERG current change (%, negative = inhibition) at 10uM” value is -0.75%.
Take `Cc1cccc(N2C(=O)c3cccc(Oc4ccc(Cl)cc4)c3C2=O)c1`: the “hERG current change (%, negative = inhibition) at 10uM” value was 4.76%.
Then `O=C(NCCC1=CCCCC1)Nc1ccc2nsnc2c1`, with 8.84%; and `C[N+]1(CCC(C(N)=O)(c2ccccc2)c2ccccc2)CCCCC1.[Br-]`, with 10.7%.
Then `C=CCn1c(=N)n(CC(O)COc2ccccc2OC)c2ccccc21.Cl` (centres unmarked), with -67%; and `Cc1cc(C)c2cc(CN(Cc3cccnc3)C(=O)c3ccc(F)cc3)c(Cl)nc2c1`, with -64.7%; and `CCOc1ccc(CNC(=O)CCSCc2ccccc2F)cc1OC`, with 5.18%.
Then `CCn1c(SCC(=O)Nc2cc(OC)c(OC)c(OC)c2)nnc1-c1cccs1`, with -7.07%; and `CCSC(C)CC1C/C(=N/O)c2c(C)noc2C1` (centres unmarked), with -63.4%.
Turning to `COc1cccc(N(CC(=O)NCc2ccccc2)C(=O)CCC(=O)Nc2nccs2)c1`, the “hERG current change (%, negative = inhibition) at 10uM” value was determined as 10.8%.
For the compound `COc1ccc(NC(=O)CSc2nnc(C3CC3)n2C)cc1S(=O)(=O)N1CCOCC1`, the “hERG current change (%, negative = inhibition) at 10uM” value is given as -0.595%.
Then `Cc1ccc2cc(C#N)c(NCCNC(=S)NCCCN(C)C)nc2c1C`, with -0.554%.
Then `Cc1ccc(-c2cc([C@H]3[C@@H]4C=CCC[C@@]4(C)C(=O)N3Cc3ccccc3)ccc2F)cc1`, with 8.75%; and `CCC(=O)c1ccc(OCC(=O)N2CCN(C(=O)c3ccccc3)CC2)cc1`, with -37.8%; and `CN(C)S(=O)(=O)c1ccc(NC(=O)CN2CCc3ccccc32)cc1`, with 11.8%.

The record behind these values is PMC4336329 (PLoS ONE, 2015).
